# Sampled rows, rich in hits. Any-hit rate of the full collection: about 4.8%.
# hgDAF12 agonist – agonists of H. glycines DAF-12 nuclear receptor; HEK293 GAL4-hgDAF12 UAS-luciferase reporter, agonist luminescence; normalized to butyrate control; activation, % at 6.8 µM; 370,000 compounds, 1.8% hits; AID 687014;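 active = activation above a cutoff set at the mean of all screened compounds plus 3 SD, cut at about 10% in these data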;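 note: 0% = DMSO wells and 100% = sodium butyrate wells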
# DAX1 inh-1 – NR0B1 (DAX1) inhibition; AID 504766; 340,000 compounds, 0.99% hits; HEK293 Gal4-DAX1 luciferase reporter, luminescence; inhibition, % at 6.75 µM; P51843;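 active = inhibition above the mean over all tested compounds plus 3 SD, cut at about 4.2% in these data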;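 note: 0% = DAX1-transfected cells with DMSO and 100% = empty-vector control cells with DMSO; inhibition shows as a rise in luminescence from relieved DAX1 repression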
# Target sequence (P51843 207-470 limits assumed): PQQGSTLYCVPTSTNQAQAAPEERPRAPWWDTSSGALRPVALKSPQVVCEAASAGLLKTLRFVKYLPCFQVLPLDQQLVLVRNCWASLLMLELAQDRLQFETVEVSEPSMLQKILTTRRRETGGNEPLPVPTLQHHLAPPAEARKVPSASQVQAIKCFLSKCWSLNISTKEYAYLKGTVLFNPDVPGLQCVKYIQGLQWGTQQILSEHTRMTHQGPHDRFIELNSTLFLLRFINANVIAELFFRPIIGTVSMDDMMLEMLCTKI
# hcDAF-12 act – H. contortus DAF-12 activation, primary screen. HEK293 hcDAF-12 lit1-tk-luc reporter, luminescence; 0% DMSO, 100% Δ7-dafachronic acid. activation, % at 6.8 µM. 370,000 compounds, 1.4% hits. AID 652067;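 active = activation above the mean of all tested compounds plus 3 SD, cut at about 5.5% in these data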;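 note: 100% = response to 3 µM Δ7-dafachronic acid high control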
# SMARCA2 activ – activators of SMARCA2 function; activation, % at 9.1 µM; MG213 cells, MMTV-luciferase reporter, dexamethasone, overnight; 370,000 compounds, 1% hits; AID 652017; in the data active = activation above about 7.8%;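 note: 0% = vehicle wells and 100% = reference activator wells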
# ssDAF-12 act – S. stercoralis DAF-12 activation, primary screen | HEK293 ssDAF-12/GRIP1 lit1-tk-luc reporter, luminescence; % of 3 µM dafachronic acid response | activation, % at 6.8 µM | 370,000 compounds, 1% hits | AID 652126;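 active = activation above the mean over all tested compounds plus 3 SD, cut at about 0.9% in these data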;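 note: 0% = DMSO-only wells and 100% = 3 µM delta7-dafachronic acid wells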
# DAX1 inh-2 – inhibitors of DAX1 repression of SF-1 activated StAR promoter; HEK293T StAR-luciferase reporter, SF-1/DAX-1 repression relief; inhibition, % at 6.8 µM; 370,000 compounds, 1.1% hits; AID 652010;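 active = inhibition above the mean over all tested compounds plus 3 SD, cut at about 3.6% in these data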;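 note: 0% = DAX-1 cells with DMSO and 100% = cells lacking DAX-1 with DMSO; higher inhibition means more luminescence from relief of DAX-1 repression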
# DAX1 inh confirm – NR0B1 (human) inhibition, confirmation; 2,400 compounds, 87% hits; shares compounds with DAX1 inh-2; inhibition, % at 6.8 µM; HEK293T StAR-promoter luciferase reporter, SF-1/DAX-1 repression;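 active = inhibition above the average of every tested compound plus 3 SD, cut at about 3.8% in these data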;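 note: 0% = DAX-1 cells with DMSO and 100% = no DAX-1 control cells with DMSO; active compounds raise luminescence by relieving repression of the StAR reporter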
# Target sequence (P51843 whole entry, looked up): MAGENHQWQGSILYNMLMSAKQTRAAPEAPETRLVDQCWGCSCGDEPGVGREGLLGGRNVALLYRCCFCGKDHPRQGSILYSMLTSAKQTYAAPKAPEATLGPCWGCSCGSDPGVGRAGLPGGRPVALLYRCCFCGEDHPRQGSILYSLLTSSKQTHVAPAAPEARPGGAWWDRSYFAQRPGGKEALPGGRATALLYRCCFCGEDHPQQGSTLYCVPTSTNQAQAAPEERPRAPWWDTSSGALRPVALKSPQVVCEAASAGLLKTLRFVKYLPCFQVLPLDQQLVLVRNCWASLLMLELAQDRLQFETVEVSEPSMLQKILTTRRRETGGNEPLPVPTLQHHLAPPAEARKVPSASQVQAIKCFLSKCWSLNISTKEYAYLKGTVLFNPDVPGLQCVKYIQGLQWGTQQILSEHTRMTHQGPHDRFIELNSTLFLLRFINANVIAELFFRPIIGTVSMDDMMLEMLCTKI
# SF1 AF2mut Luc – nonselective inhibitor or artifact in SF-1 mutant DAX1 counter-screen; shares compounds with DAX1 inh-2; HEK293 StAR-luciferase, SF-1 AF2 mutant, luminescence; inhibition, % at 6.8 µM; 2,400 compounds, 78% hits; AID 652136;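 active = inhibition above the mean of all tested compounds plus 3 SD, cut at about 3% in these data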;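 note: 0% = DAX-1 transfected cells with DMSO and 100% = cells without DAX-1 with DMSO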
# SMARCA2 act conf – confirmation of SMARCA2 (BRM) function activators; shares compounds with SMARCA2 activ; MG213 cells, MMTV-luciferase with dexamethasone, luminescence, overnight; MG213 cells expressing E1A, Rb sequestered; DMSO wells 0%, reference activator 100%; activation, % at 9.1 µM; 3,500 compounds, 30% hits; AID 652260;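 active = activation above its plate's cutoff, the mean activation of tested wells plus 3 SD, cut at about 7.9% in these data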
# GAL4-VP16 Luc – activates GAL4-VP16 luciferase, flagging SMARCA2 activator hits | shares compounds with SMARCA2 activ | HEK293 GAL4-VP16 pG5luc reporter, luciferase luminescence; scaled: DMSO wells 0%, SAHA wells 100% | activation, % at 9.1 µM | 3,500 compounds, 41% hits | AID 686939;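 active = activation above the solvent-only control well mean plus 3 SD, averaged across control plates, cut at about 5.2% in these data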
# LXR ag – counter-screen for hcDAF-12 agonists: agonists of human LXR-beta; shares compounds with hcDAF-12 act; HEK293 Gal4-LXR tk-luc reporter, luminescence, 24 h; normalized: DMSO 0%, positive control 100%; activation, % at 6.8 µM; 3,400 tested, under 10 active; AID 743027;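 active = mean percent activation of the reporter above a cutoff set as the average over tested compounds plus their standard deviation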
# hcDAF12 conf – confirmation of H. contortus DAF-12 agonists; 3,400 compounds, 61% hits; activation, % at 6.8 µM; shares compounds with hcDAF-12 act; HEK293 hcDAF-12 lit1-tk-luc reporter, luminescence; % of Δ7-dafachronic acid response;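 active = mean activation across triplicate tests above the threshold derived from the earlier primary screen, cut at about 5.5% in these data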;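 note: 0% = DMSO only wells and 100% = 3 µM Δ7-dafachronic acid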
# hgDAF12 ag – confirmation of H. glycines DAF-12 agonists; shares compounds with hgDAF12 agonist; HEK293 GAL4-hgDAF12 luciferase reporter, agonist mode; percent of butyrate response; activation, % at 6.8 µM; 3,300 compounds, 80% hits; AID 743050;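 active = mean activation over triplicate wells above the hit cutoff derived from the earlier primary screen, cut at about 11% in these data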;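 note: 0% = DMSO low control and 100% = 2 mM sodium butyrate high control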
# LXRb DAF12 ctr – counter-screen for DAF-12 agonists: agonists of human LXR-beta | HEK293 Gal4-LXR luciferase reporter, 24 h | activation, % at 6.8 µM | 3,300 tested, under 10 active | shares compounds with hgDAF12 agonist;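 active = mean activation of the triplicate above a set limit carried over from the primary screen, none filed active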
# * hit, by the source's call; · = not tested or not shown.
SMILES,hgDAF12 agonist,DAX1 inh-1,hcDAF-12 act,SMARCA2 activ,ssDAF-12 act,DAX1 inh-2,DAX1 inh confirm,SF1 AF2mut Luc,LXR ag,hcDAF12 conf,hgDAF12 ag,LXRb DAF12 ctr,others
Cc1ccc(-c2cc(-c3ccccc3Cl)[nH]n2)c(O)c1,20*,6.8*,10*,8.6*,1.4*,6.0*,14*,8.0*,1,11*,21*,1,SMARCA2 act conf=4;GAL4-VP16 Luc=11*
Cc1ccc2nc(-c3ccc(NC(=O)CN(c4ccccc4C)S(C)(=O)=O)cc3)sc2c1,15*,2,4,8,1.0*,4.8*,8.0*,5.4*,·,·,20*,1,
O=C(/C=C/c1ccccc1Cl)Nc1ccc2c(c1)C(=O)NC2=O,2,0,-2,-7,-2,0,·,·,·,·,·,·,
CN(C)c1ccc2c(=O)c3ccccc3oc2n1,13*,·,7.9*,2,0,7.8*,13*,5.9*,1,8.4*,22*,1,
Cc1nc(NCc2ccco2)c2c(C)c(C)sc2n1,-8,-3,-4,-8,-3,-3,·,·,·,·,·,·,
Nn1cnc2c([nH]c3ccccc32)c1=O,0,0,4,-1,1,-1,·,·,·,·,·,·,
Cc1cc(C)c(C#N)c(SCc2ccccc2[N+](=O)[O-])n1,0,-1,1,-6,-1,-1,·,·,·,·,·,·,
O=C(O)CN1CCN(Cc2cccc(Cl)c2)C1=O,2,0,-1,1,-1,0,·,·,·,·,·,·,
CCCNc1c(NS(=O)(=O)c2ccc3c(c2)CCCC3)c(=O)oc2ccccc12,·,0,·,·,·,·,·,·,·,·,·,·,
Cc1ccc2nc(-c3ccc(NC(=O)COC(=O)c4ccc(Br)o4)cc3)sc2c1,28*,5.7*,18*,9.3*,3.0*,6.6*,9.7*,4.2*,2,13*,24*,1,
C=CCNc1nc(-c2ccc3c(c2)OCCO3)cs1,20*,2,6.7*,1,1.1*,14*,16*,7.4*,2,7.5*,18*,1,
O=C(O)c1ccc(/C=N/Nc2ccc(F)cc2F)cc1,21*,-1,9.8*,11*,2.5*,12*,20*,5.5*,·,·,21*,1,SMARCA2 act conf=6;GAL4-VP16 Luc=5
O=C(Nc1cccnc1Cl)c1ccc2c(Cl)c3c(nc2c1)CCC3,17*,2,6,5,0,5.0*,16*,6.1*,·,·,20*,1,
COc1ccc(CNCC(O)COc2cccc3c2OC(C)(C)C3)cc1 (centres undefined),-6,-2,-3,-4,-2,-2,·,·,·,·,·,·,
CC1(C)c2cc(O)ccc2OC1N1CCOCC1 (centres undefined),1,1,-2,-3,-1,0,·,·,·,·,·,·,
COc1ccc(CN(C)C(=O)C23CC4CC(CC(Cl)(C4)C2)C3)c(OC)c1OC,0,-1,-1,-2,-1,0,·,·,·,·,·,·,
Cc1nc(-c2ccncc2)sc1C(=O)Nc1ccc(Br)cc1,3,-2,-1,-4,-1,0,·,·,·,·,·,·,
COc1ccc2cc(-c3cc(C(=O)OCC(=O)Nc4c(C)n(C)n(-c5ccccc5)c4=O)c4ccccc4n3)ccc2c1,15*,-2,2,5,0,4.8*,11*,6.4*,·,·,12*,1,
COc1ccc(C(=O)CSc2nnc(CNC(=O)c3ccccc3)n2C)cc1,1,0,0,-3,0,-2,·,·,·,·,·,·,
Cc1nnc(NC(=O)CSc2ccc(-c3ccc(Cl)cc3)nn2)s1,3,0,1,2,-2,0,·,·,·,·,·,·,
CCCOC(=O)Nc1ccc(N2CCCCC2)cc1,15*,1,5,6,1,5.3*,16*,5.8*,·,·,14*,1,
COc1ccc(Cl)cc1N1C(=O)CN(Cc2cc(OC)c(OC)c(OC)c2)C1=S,-1,0,0,-2,-1,0,·,·,·,·,·,·,
O=c1c2ccccc2nc2n1CCc1c-2[nH]c2ccccc12,25*,4.9*,13*,16*,3.6*,7.8*,19*,12*,2,14*,24*,1,SMARCA2 act conf=8.4*;GAL4-VP16 Luc=9.3*
O=C(c1cc(COc2cccc3cnccc23)on1)N1CCCC(CCCO)C1 (centres undefined),-8,-2,-5,-4,-2,-9,·,·,·,·,·,·,
O=C(c1ccc(NS(=O)(=O)c2ccc(F)cc2)cc1)N1CCOCC1,-1,2,-1,-4,-1,0,·,·,·,·,·,·,
O=C(Nc1nsc(-c2ccccc2)n1)c1cccs1,15*,0,3,6,1,4.5*,7.9*,4.5*,·,·,16*,1,
Cc1ccc(NC(=O)c2c(C)nc3ccccn23)cc1C,14*,5.6*,1,2,-1,5.8*,8.9*,6.1*,·,·,16*,1,
